# Laboratory results from PubChem BioAssay AID720706 (Broad Institute, 2013).
# Out of some 350,000 compounds screened, about 5,500 (1.6%) were called active.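 How the source made its calls: active means significant combined selectivity score with lowered wild-type GFP, culture density cut under 30%, mutant RFP and density less affected; inactive means any of these conditions unmet.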 The sample as a whole holds a higher share of actives than the screen did.
# Test: GFP drop in mixed WT/humanized-ribosome E. coli culture – GFP/RFP fluorescence, OD600, single point, bacterial rRNA inhibitor project, primary screen (AID 720706)
# Details: E. coli WT GFP vs humanized-ribosome RFP mutants, 24 h; GFP signal change (wild-type ribosome): stronger effect = lower value, DMSO median 0, no signal -100; OD600 change: measured here: OD600 growth, DMSO median 0, no signal -100; RFP signal change: measured here: RFP humanized mutant strains, DMSO median 0, no signal -100, concentration not given here
Structure (SMILES),GFP signal change (wild-type ribosome),OD600 change,RFP signal change
CNC[C@@H]1Oc2ccc(NC(C)=O)cc2CC(=O)N(C)C[C@@H]1C,-0.631% (inactive),1.55%,0.729%
COCC(=O)Nc1ccc2c(c1)[C@H]1C[C@H](CC(=O)NCc3ccccn3)O[C@H](CO)[C@H]1O2,-0.801% (inactive),-4.21%,-2.1%
CN(C)CC#Cc1ccc([C@@H]2[C@H](CO)N3CCCCN(C(=O)NC4CCCC4)C[C@@H]23)cc1,5.92% (inactive),4.22%,0.0255%
COCCNc1nc(-c2ccccc2)nc2c1oc1ccccc12,-38% (inactive),-50.5%,-2.59%
CS(=O)(=O)N(CC(=O)N/N=C/c1ccccn1)c1ccc(Oc2ccccc2)cc1,-25.9% (active),-12.1%,-0.663%
CNC(=O)c1ccsc1NC(=O)c1ccc(S(=O)(=O)N2CCc3ccccc32)cc1,-14% (active),-3.21%,-0.575%
O=S(=O)(NC1CC2CCC1C2)c1ccc(Cl)cc1 (stereo unspecified),3.91% (inactive),-2.44%,-1.19%
COc1ccc(CCNC(=O)COC(=O)/C=C/c2cccs2)cc1OC,-13.7% (inactive),-0.226%,6.24%
S=C(Nc1ccc(Br)cc1Cl)N1CCC2(CC1)OCCO2,-18.4% (inactive),-20.4%,-6.29%
O=C(c1cnccn1)N1CC(=O)N2[C@H](C1)[C@@H](c1ccc(C3=CCCCC3)cc1)[C@@H]2CO,3.19% (inactive),-21.9%,1.94%
CC1(C(=O)Nc2ccc3c(c2)OCCO3)CSCC(=O)N1CCOc1ccccc1 (stereo unspecified),-19.5% (active),-13.7%,6.62%
Cc1onc(-c2c(F)cccc2Cl)c1C(=O)Nc1cccc(S(=O)(=O)N2CCCCC2)c1,-6.88% (inactive),-20.2%,-1.93%
COCC(=O)Nc1ccc2c(c1)C(=O)N(C)C[C@H](OC)[C@@H](C)CN(CCc1ccccc1)[C@@H](C)CO2,-2.84% (inactive),-4.45%,-1.3%
CC(C)NC(=O)Nc1ccc2c(c1)C(=O)N([C@@H](C)CO)C[C@H](C)[C@@H](CN(C)Cc1ccc(C(=O)O)cc1)OCCCC[C@H](C)O2,-0.801% (inactive),3.15%,-0.195%
O=c1ccc2cc(S(=O)(=O)Nc3ccccc3F)ccc2o1,6.96% (inactive),12.1%,8.39%
Cc1ccnc(NC(=O)CNC(=O)c2ccccc2)c1,0.565% (inactive),1.47%,0.604%

Structure (SMILES),GFP signal change (wild-type ribosome),OD600 change,RFP signal change
Cc1ccc(C(=O)C[n+]2cc(-c3ccccc3)n3c2CCCCC3)cc1,-44.5% (inactive),-43.4%,50.7%
O=C(N[C@@H](Cc1ccccc1)C(=O)OCc1ccccc1)c1nc[nH]c1C(=O)NC1CCNCC1,-20.9% (active),-8.38%,-3.23%
CC1CCN(c2c(NCc3ccc(C(=O)NCc4ccccc4)cc3)c(=O)c2=O)CC1,-2.23% (inactive),0.92%,2.65%
COc1ccc(C(=O)C2CCCN(Cc3ccc4nonc4c3)C2)c(C)c1 (stereo unspecified),-32.5% (active),-18.1%,-4.26%
O=[N+]([O-])c1cc2ccccc2nc1-c1ccccc1,11.2% (inactive),-0.7%,-0.455%
COc1ccc(S(=O)(=O)Nc2ccc3c(c2)C(=O)N([C@H](C)CO)C[C@@H](C)[C@@H](CN(C)CC2CCCCC2)O3)cc1,3.31% (inactive),-3.13%,-1.7%
C[C@@H]1CN([C@@H](C)CO)C(=O)c2cccc(NC(=O)c3cnccn3)c2O[C@H]1CN(C)S(=O)(=O)c1cccs1,4.71% (inactive),6.99%,-1.1%
CC1(C)CC(=O)C=C(c2ccc(Cl)c(C(F)(F)F)c2)C1,2% (inactive),-0.255%,-10.1%
O=C(c1ccccc1F)N1CC(=O)N2[C@H](CO)[C@@H](c3ccc(-c4cccnc4)cc3)[C@H]2C1,4.23% (inactive),20.3%,2.58%
Cc1noc(C)c1NC(=O)Nc1ccc2c(c1)C(=O)N([C@H](C)CO)C[C@@H](C)[C@H](CN(C)Cc1ccncc1)O2,0.165% (inactive),5.53%,-0.035%
O=C(C[C@@H]1CC[C@H]2[C@@H](COC[C@H](O)CN2C(=O)Nc2ccccc2)O1)NCCc1ccncc1,6.3% (inactive),12.9%,-0.44%
COc1ccc2c3c([nH]c2c1)[C@H](CO)N(CC1CC1)CC31CN(C(=O)Nc2cccc(F)c2)C1,-4% (inactive),-2.33%,0.442%
O=C(Nc1ccc(N2CCN(C(=O)c3ccccc3)CC2)c(Cl)c1)c1ncn[nH]1,-24.4% (active),-14.7%,0.07%
COc1cccc(NC(=O)Nc2ccc3c(c2)OC[C@@H](C)NC[C@@H](C)[C@H](OC)CN(C)C3=O)c1,0.255% (inactive),0.1%,2.58%
C[C@@H]1CCCCO[C@H](CN(C)C(=O)CCCN(C)C)[C@@H](C)CN([C@@H](C)CO)C(=O)c2cc(NC(=O)c3ccncc3)ccc2O1,3.33% (inactive),12.1%,-1.91%
O=C(Nc1ccccc1)Oc1cccc2cccnc12,7.63% (inactive),14.2%,1.55%
